Reference: PubChem BioAssay AID1159580 (chemical genetic matrix, 2015)
Among all 5,500 compounds or so, about 2,000 (36%) were called active. Another 18% or so got no clear call; they are omitted. No stated cut-off is given here; in the data, active means normalized growth mostly below about 0.91 (no sharp cut-off); inconclusive means no clear call, values can overlap the other calls; inactive means mostly above about 0.92. The list shows a part of the results.

Assay: chemical genetic growth profiling, strain panel (AID 1159580);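 further: tested at 20 µM; growth read once vehicle control cultures reached saturation at 30 °C; 1 = growth at the plate median or of vehicle wells; lower values mean less growth of the strain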
Conditions: S. cerevisiae deletion strains, growth OD

Measured: normalized growth

O=[N+]([O-])c1ccc2nc(N3CCNCC3)ccc2c1
inactive: locus YAL013W, strain DEP1, active compounds read low 0.999 | locus YAL040C, strain CLN3, active compounds read low 0.985 | locus YCL061C, strain MRC1 (second series), active compounds read low 0.995 | locus YDR150W, strain NUM1, active compounds read low 0.994 | locus YDR363W, strain ESC2, active compounds read low 1.04 | locus YER002W, strain NOP16, active compounds read low 1.01 | locus YGR078C, strain PAC10, active compounds read low 1 | locus YMR307W, strain GAS1, active compounds read low 1 | locus YNL175C, strain NOP13, active compounds read low 1 | locus YNL197C, strain WHI3, active compounds read low 1 | locus YNL224C, strain SQS1, active compounds read low 1.01 | locus YOR083W, strain WHI5 (second series), active compounds read low 1.01 | locus YPL241C, strain CIN2, active compounds read low 1.01
